According to the supplement of paper PMC10681739:

Tests used:
[1] = target: T1, ETS1 (UniProt P14921); assay: ETS1 binding intensity (PBM fluorescence), ETS1 alone (arbitrary fluorescence units); higher = stronger binding; settings: ETS1 concentration 1 nM; RUNX1 concentration 0 nM
T1 sequence: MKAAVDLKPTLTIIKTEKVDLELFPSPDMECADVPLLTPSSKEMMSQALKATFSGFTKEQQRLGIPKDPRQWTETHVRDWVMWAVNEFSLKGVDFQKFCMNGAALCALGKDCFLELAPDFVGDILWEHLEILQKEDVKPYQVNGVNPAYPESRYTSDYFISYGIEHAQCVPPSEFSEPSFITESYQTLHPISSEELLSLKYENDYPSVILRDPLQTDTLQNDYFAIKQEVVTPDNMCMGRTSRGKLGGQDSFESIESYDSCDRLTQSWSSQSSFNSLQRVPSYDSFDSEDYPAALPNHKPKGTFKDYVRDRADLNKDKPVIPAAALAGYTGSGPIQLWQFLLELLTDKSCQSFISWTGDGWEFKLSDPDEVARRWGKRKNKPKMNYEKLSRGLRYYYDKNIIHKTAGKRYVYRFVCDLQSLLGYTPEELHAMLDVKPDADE

[2] = target: RUNX1 (UniProt Q01196); assay: RUNX1 binding intensity (PBM fluorescence), RUNX1 alone (arbitrary fluorescence units); higher = stronger binding; settings: RUNX1 concentration 2 nM; ETS1 concentration 0 nM
Experimental: (§1)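 Cooperative gcPBM on 36-bp genomic probes with neighbouring ETS1 and RUNX1 sites. Recombinant human RUNX1 (2 nM) was incubated alone or with ETS1 (25 nM) and detected with anti-RUNX1 antibody plus Alexa488 secondary. Values are medians over 4 replicate spots; the RUNX1+ETS1 data were normalised to the RUNX1-only data. The probes sit in constant array flanks that are not printed.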

[3] = target: RUNX1 (UniProt Q01196); assay: RUNX1 binding intensity (PBM fluorescence) in presence of ETS1, normalised to RUNX1-only experiment (arbitrary fluorescence units); higher = stronger binding; settings: RUNX1 concentration 2 nM; ETS1 concentration 25 nM
Experimental: as §1
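Throughout, for RUNX1 binding intensity (PBM fluorescence) in presence of ETS1, normalised to RUNX1-only experiment: Full-length recombinant human ETS1 or RUNX1 bound to double-stranded 36-bp genomic probes on microarrays, detected by protein-specific primary antibody and Alexa488 secondary, spot fluorescence as median of four replicate spots.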
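Throughout, for RUNX1 binding intensity (PBM fluorescence), RUNX1 alone: Full-length recombinant human RUNX1 bound to double-stranded 36-bp genomic probes on a high-density microarray, scored as Alexa488 fluorescence per spot via anti-RUNX1 antibody, median of four replicate spots.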

Chain of RUNX1 (Q01196 whole entry): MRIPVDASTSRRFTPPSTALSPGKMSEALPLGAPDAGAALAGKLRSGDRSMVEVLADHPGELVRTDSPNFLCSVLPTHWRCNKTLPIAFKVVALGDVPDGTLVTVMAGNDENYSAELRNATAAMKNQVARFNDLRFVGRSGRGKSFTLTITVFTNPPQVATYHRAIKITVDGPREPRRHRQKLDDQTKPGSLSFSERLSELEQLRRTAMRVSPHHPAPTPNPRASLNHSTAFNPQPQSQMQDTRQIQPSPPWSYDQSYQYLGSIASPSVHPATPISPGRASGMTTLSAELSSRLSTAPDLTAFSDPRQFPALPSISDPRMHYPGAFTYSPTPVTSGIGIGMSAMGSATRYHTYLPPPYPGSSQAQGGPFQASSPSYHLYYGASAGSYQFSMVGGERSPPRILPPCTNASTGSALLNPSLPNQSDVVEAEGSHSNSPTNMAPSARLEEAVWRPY

Sequence: GGCCTGTCACACACAGGAAGCGGTCACAGAAAAGCT
- ETS1 binding intensity [1]: 4530
- RUNX1 binding intensity [2]: 795
- RUNX1 binding intensity [3]: 2140

Sequence: TCTAAATCACTTCCTGTTACAGAAACCACAGGCCTG
- ETS1 binding intensity [1]: 4300
- RUNX1 binding intensity [2]: 1220
- RUNX1 binding intensity [3]: 4430

Sequence: AGCTGCATTTCCGGGCAGGCAATGAAACCACAGAGT
- ETS1 binding intensity [1]: 1100
- RUNX1 binding intensity [2]: 918
- RUNX1 binding intensity [3]: 2370

Sequence: AACCAAACAGCCACAGGAAGTGGTTTCTGTGATTCA
- ETS1 binding intensity [1]: 7840
- RUNX1 binding intensity [2]: 840
- RUNX1 binding intensity [3]: 1960

Sequence: ATGCCTTCTTCCAGAGGATGTGGTCGCTACTAGTGG
- ETS1 binding intensity [1]: 1320
- RUNX1 binding intensity [2]: 725
- RUNX1 binding intensity [3]: 868

Sequence: GCGCAAAGCCGGAAGGAGGGGTTTGCGGCTGGGGAG
- ETS1 binding intensity [1]: 1730
- RUNX1 binding intensity [2]: 769
- RUNX1 binding intensity [3]: 1360

Sequence: GGAAAAGGAAGTGGCTTTGACTTGCGGGCAGGGAGA
- ETS1 binding intensity [1]: 1020
- RUNX1 binding intensity [2]: 733
- RUNX1 binding intensity [3]: 2560

Sequence: TGGGGGATGGCAGCAGGATGTGGTTATCTCAGAAAG
- ETS1 binding intensity [1]: 3330
- RUNX1 binding intensity [2]: 814
- RUNX1 binding intensity [3]: 1940

Sequence: CAAACAGGTTCCGGCCGGACTACAGCGCCCACAATG
- ETS1 binding intensity [1]: 432
- RUNX1 binding intensity [2]: 712
- RUNX1 binding intensity [3]: 1080

Sequence: TTACGACACTTCCGGCGACGCCCCGCAGCCTTCACC
- ETS1 binding intensity [1]: 2890
- RUNX1 binding intensity [2]: 834
- RUNX1 binding intensity [3]: 1880

Sequence: AACTAAGTGCAGGGGAAGTTGTGGTTATTTTTTACC
- ETS1 binding intensity [1]: 657
- RUNX1 binding intensity [2]: 1270
- RUNX1 binding intensity [3]: 1760

Sequence: TGCGAGGTTGCCAGGAAACCGCGAAGCCGAGGTCCC
- ETS1 binding intensity [1]: 808
- RUNX1 binding intensity [2]: 1120
- RUNX1 binding intensity [3]: 1530

Sequence: TACATAGGCGGAAGTGGCCTGCGGGCGCCGGAGTTG
- ETS1 binding intensity [1]: 3980
- RUNX1 binding intensity [2]: 714
- RUNX1 binding intensity [3]: 1710

Sequence: AGTAGAGGAGGAAGTTAAATGTGGTTTTCTGGGTGG
- ETS1 binding intensity [1]: 864
- RUNX1 binding intensity [2]: 857
- RUNX1 binding intensity [3]: 1130

Sequence: CGTCTAATTGCAGGAAGTGGTTTGAAATGTTAATCT
- ETS1 binding intensity [1]: 4180
- RUNX1 binding intensity [2]: 1980
- RUNX1 binding intensity [3]: 3650
